Reference: the supplement of paper PMC12067926
A number with no mark means an inactive call.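 How the source made its calls: active = growth AUC significantly below the DMSO wells by Dunnett test; inactive = the rest.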

Experiments:
Assay in all cases: relative growth (AUC of 72 h growth curve relative to DMSO control, dAUC) (ratio); higher = more growth (less inhibition), active = hit call of the paper
Conditions in all cases: 20 µM
[1] = system: Prolinoborus 1 (Prolinoborus fasciculus)
How it was run: (§1)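 Whole sediment communities and bacterial isolates from Icelandic stream sediments and Silwood Park soil were brought to carrying capacity in Luria–Bertani medium. They were then diluted 1:100 into 96-well plates with each chemical at 20 µM in 1% DMSO, and A600 was recorded every hour for 72 h. The area under each growth curve, integrated by spline, was averaged across three biological replicates. This figure, divided by the mean of the DMSO controls, gives relative growth (dAUC).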

[2] = system: Pseudomonas 1 (Pseudomonas baetica)
How it was run: as §1

[3] = system: Pseudomonas 2 (Pseudomonas vancouverensis)
How it was run: as §1

[4] = system: Pseudomonas 3 (Pseudomonas mandelii)
How it was run: as §1

[5] = system: Pseudomonas 4 (Pseudomonas peli)
How it was run: as §1

[6] = system: Pseudomonas 5 (Pseudomonas baetica)
How it was run: as §1

[7] = system: Pseudomonas 6 (Pseudomonas sp.)
How it was run: as §1

[8] = system: Rhizobium 1 (Rhizobium herbae)
How it was run: as §1

[9] = system: Serratia 1 (Serratia sp. 2015-2462-01)
How it was run: as §1

[10] = system: Sphingomonas 2 (Sphingomonas sp.)
How it was run: as §1

| SMILES | relative growth [1] | relative growth [2] | relative growth [3] | relative growth [4] | relative growth [5] | relative growth [6] | relative growth [7] | relative growth [8] | relative growth [9] | relative growth [10] |
| --- | --- | --- | --- | --- | --- | --- | --- | --- | --- | --- |
| COP(=S)(OC)Oc1nc(Cl)c(Cl)cc1Cl | 1.04 | 1.06 | 1.08 | 1.09 | 1.03 | 1.06 | 1.12 | 0.8 | 0.998 | 1.06 |
| O=C(NC(=O)c1c(F)cccc1F)Nc1ccc(OC(F)(F)C(F)OC(F)(F)F)c(Cl)c1 (stereo not given) | 0.988 | 1.02 | 1.01 | 0.99 | 0.961 | 0.966 | 0.98 | 0.952 | 0.995 | 1.11 |
| Nc1c(Cl)c(F)nc(OCC(=O)O)c1Cl | 1 | 0.977 | 1 | 0.978 | 1.04 | 0.947 | 0.889 | 0.958 | 0.996 | 1.11 |
| N#C/N=C1\SCCN1Cc1ccc(Cl)nc1 | 1.03 | 1.05 | 1.01 | 1.02 | 1.03 | 1 | 1 | 1.02 | 0.986 | 0.998 |
| CCCCN(CCCC)SN(C)C(=O)Oc1cccc2c1OC(C)(C)C2 | 0.949 | 0.618 (active) | 1.03 | 1.07 | 1.01 | 1.03 | 1.18 | 0.946 | 0.977 | 0.798 |
| Cc1cc(C)c(C2=C(OC(=O)CC(C)(C)C)C3(CCCC3)OC2=O)c(C)c1 | 0.977 | 1.1 | 1.12 | 1.09 | 1 | 1.03 | 1.2 | 0.937 | 1.03 | 1.01 |
| CSc1nnc(C(C)(C)C)c(=O)n1N | 0.951 | 0.717 | 0.997 | 0.984 | 1.01 | 0.998 | 0.948 | 0.958 | 0.995 | 0.779 |
| CC(C)NC(=O)N1CC(=O)N(c2cc(Cl)cc(Cl)c2)C1=O | 0.949 | 0.913 | 0.94 | 0.906 | 0.923 | 0.954 | 0.864 | 1.03 | 0.982 | 0.971 |
| CS(=O)(=O)c1cc(C(F)(F)F)ccc1C(=O)c1cnoc1C1CC1 | 1 | 0.985 | 1.02 | 1.01 | 1.02 | 0.96 | 0.911 | 1.11 | 1.06 | 1.11 |
| CN/C(=N/CC1CCOC1)N[N+](=O)[O-] (stereo not given) | 0.955 | 0.963 | 0.983 | 1.03 | 1.03 | 0.992 | 1.06 | 0.912 | 1.01 | 1.14 |
| OC(Cn1cncn1)(c1ccc(F)cc1)c1ccccc1F (stereo not given) | 0.985 | 0.993 | 0.999 | 1.03 | 1.02 | 1 | 0.961 | 0.971 | 0.991 | 1.03 |
| CC(C)N(C)S(=O)(=O)NC(=O)c1cc(-n2c(=O)cc(C(F)(F)F)n(C)c2=O)c(F)cc1Cl | 0.979 | 1.01 | 1.02 | 1.04 | 1.02 | 1.06 | 1.07 | 1.05 | 0.977 | 1.07 |
| CC(C)N1C(=O)c2ccccc2NS1(=O)=O | 1.01 | 1.16 | 1.03 | 1.02 | 0.975 | 1.01 | 1.03 | 1.04 | 0.991 | 1.01 |
| CCOC(=O)OC1=C(c2cc(C)ccc2C)C(=O)N[C@]12CC[C@@H](OC)CC2 | 1 | 1.11 | 0.998 | 1.02 | 1.02 | 0.981 | 1.09 | 0.952 | 0.987 | 1.04 |
| CC(C)CC(C)c1sccc1NC(=O)c1cn(C)nc1C(F)(F)F (stereo not given) | 0.895 | 1.11 | 0.985 | 1.05 | 1 | 1 | 1.05 | 0.331 (active) | 0.974 | 0.888 |
